A number with no mark means an inactive call.
Tested on: Vero E6 infected with SARS-CoV-2
Experiment: inhibition of SARS-CoV-2 cytopathic effect; higher = more antiviral protection, active = above 15
Details: 48 h

Row | Structure (SMILES) | inhibition of SARS-CoV-2 cytopathic effect (1 nM) | inhibition of SARS-CoV-2 cytopathic effect (8.33 nM) | inhibition of SARS-CoV-2 cytopathic effect (100 nM) | inhibition of SARS-CoV-2 cytopathic effect (833.33 nM) | inhibition of SARS-CoV-2 cytopathic effect (10000 nM)
1 | FC(F)(F)c1cccc(C2=CCN(CCc3ccc4ccccc4c3)CC2)c1 [xaliproden] | -0.86% | -1.4% | 1.4% | 0.49% | 0.49%
2 | Cc1c(-c2cnccn2)ssc1=S [oltipraz] | 1.51% | 4.72% | 3.49% | 5.97% | 0.75%
3 | Cc1cccc(C(=O)NCN2CCN(c3ccccc3C#N)CC2)c1 | -2.23% | 0.9% | -0.16% | 0.2% | 0.79%
4 | c1cc(-c2cnn3cc(-c4ccc(N5CCNCC5)cc4)cnc23)c2cccnc2c1 | -0.58% | -1.57% | -4.29% | -2.22% | 6.47%
5 | CC1(N2CCC(n3c([C@@H]4CCCNC4)nc4ccccc43)CC2)CCCCCCC1 | 0.07% | 0.4% | -0.65% | -3.36% | 83.5% (active)
6 | O=C(O)CCc1nc(-c2ccccc2)c(-c2ccccc2)o1 [oxaprozin] | -1.4% | -2.65% | -0.38% | -0.99% | 0.84%
7 | O=[N+]([O-])c1cc(O)c(O)c([N+](=O)[O-])c1 | -0.65% | -3.05% | -3.12% | 1.93% | -3.2%
8 | CCOc1cccc(NC(=O)c2ccc(N3CCCC3)c(C(F)(F)F)c2)c1 | 0.59% | -0.15% | -0.42% | -1.65% | -2.63%
9 | COc1ccc(C(=O)/C(Cc2cc(OC)c(OC)c(OC)c2)=C(\C(=O)O)c2ccc3c(c2)OCO3)cc1 | -2.66% | -0.48% | -0.33% | 1.73% | 17.8% (active)
10 | O=c1[nH]c(=O)n([C@H]2C[C@H](O)[C@@H](CO)O2)cc1/C=C/Br [brivudine] | 1.67% | 0.21% | 0.44% | -0.42% | -0.09%
11 | CCN(CC)CCOC(=O)C(Cc1cccc2ccccc12)CC1CCCO1 (mixture of isomers) [naftidrofuryl] | 0.67% | -0.29% | 2.4% | 1.45% | -1.13%
12 | O=C1[C@H](Cc2ccc(O)cc2)N2C(=O)CCN(C(=O)NCc3ccccc3)[C@H]2CN1Cc1cccc2ccccc12 | -0.18% | 0.82% | 2.23% | 1.89% | -3.36%
13 | C[C@]12CCC(=O)C[C@@H]1CC[C@@H]1[C@@H]2CC[C@]2(C)[C@@H](O)CC[C@@H]12 [Dihydrotestosterone] | -0.75% | -1.02% | -1.92% | -2.8% | -3.3%
14 | CN1CCN(c2ccc(C(=O)Nc3n[nH]c4ccc(Cc5cc(F)cc(F)c5)cc34)c(NC3CCOCC3)c2)CC1 [entrectinib] | 4% | 2.95% | -2.01% | -2.36% | -12.4%
15 | Cc1ccc2nc(N)[nH]c(=O)c2c1Sc1ccncc1 [nolatrexed] | 0.89% | 3.11% | 1.17% | 2.04% | -2.82%
16 | Cn1c(COP(=O)(NCCBr)NCCBr)cnc1[N+](=O)[O-] | -3.18% | -1.04% | 0.12% | -0.54% | -3.06%
17 | CS(=O)(=O)c1ccc(-c2cnc(N)c(C(=O)Nc3ccccc3)n2)cc1 | 1.3% | -2.14% | 1.58% | 0.67% | 2.65%
18 | CC1(C)OC[C@H](NC(=O)Nc2ccc(Br)cc2Br)[C@H](c2ccccc2)O1 | -1.15% | 0.87% | -2.04% | -3.68% | -5.84%
19 | CC(=O)Nc1ccc(OCC(O)CNC(C)C)cc1 (stereo not given) [practolol] | 0.44% | 0.3% | 0.26% | 2.84% | 5.44%

Row | Structure (SMILES) | inhibition of SARS-CoV-2 cytopathic effect (1 nM) | inhibition of SARS-CoV-2 cytopathic effect (8.33 nM) | inhibition of SARS-CoV-2 cytopathic effect (100 nM) | inhibition of SARS-CoV-2 cytopathic effect (833.33 nM) | inhibition of SARS-CoV-2 cytopathic effect (10000 nM)
20 | C[C@H]1CO[C@@H]2Cn3cc(C(=O)NCc4ccc(F)cc4F)c(=O)c(O)c3C(=O)N12 | 0% | 1.03% | 1.79% | 1.33% | -0.84%
21 | CC1(C)O[C@@H]2C[C@H]3[C@@H]4CCC5=CC(=O)C=C[C@]5(C)[C@@]4(F)[C@@H](O)C[C@]3(C)[C@]2(C(=O)CO)O1 | 0.1% | -0.04% | 1.38% | 1.4% | -0.1%
22 | NC(=S)N/N=C/c1coc2ccccc2c1=O.[Cl][Cu][Cl] | 0.84% | -0.38% | 1.98% | -0.55% | 2.4%
23 | CCCOC(C(=O)OC1CCN(C)CC1)(c1ccccc1)c1ccccc1 [propiverine] | 0.57% | 1.63% | 0.85% | -0.19% | 1.89%
24 | COc1ccc(COc2cc3oc(=O)c4cc(C(C)O)ccc4c3cc2OC)cc1 (stereo not given) [palomid-529] | 0.28% | -1.83% | 0.02% | -0.05% | 1.22%
25 | O=c1n(CCCN2CCN(c3cccc(Cl)c3)CC2)nc2ccccn12 [trazodone] | 0.53% | 4.07% | 0.98% | -1.12% | -0.82%
26 | c1ccc(COCCCc2c[nH]cn2)cc1 [proxyfan] | -1.62% | -1.11% | -0.96% | 0.04% | -3.35%
27 | Nc1ccn([C@H]2CO[C@@H](CO)S2)c(=O)n1 [apricitabine] | 0.27% | 2.59% | 0.92% | 2.02% | -3.28%
28 | O=c1oc2cc(O)ccc2s1 [tioxolone] | 1.22% | -2.55% | -0.43% | -1.44% | -1.5%
29 | O=C(NC[C@H]1CN(c2ccc(N3CCOCC3=O)cc2)C(=O)O1)c1ccc(Cl)s1 [Rivaroxaban (Xarelto)] | 1.99% | 1.35% | 3.46% | 1.51% | 3.09%
30 | C(#CCN1CCCC1)CN1CCCC1 [tremorine] | 8.56% | 4.46% | -2.04% | -3.53% | -1.73%
31 | COc1c(C)cnc(Cn2cc(C#CCC(C)(C)O)c3c(Cl)nc(N)nc32)c1C | 2.11% | 1.52% | -1.98% | 0.61% | -7.6%
32 | CCCC[C@H]1OC(=O)c2ccccc21 [butylphthalide] | -2.11% | -2.6% | -0.12% | 1.5% | 0.31%
33 | CCN[C@H]1C[C@H](C)S(=O)(=O)c2sc(S(N)(=O)=O)cc21 [dorzolamide] | -0.7% | -3.23% | -4.56% | -1.92% | -1.06%
34 | CCCCCOc1ccc(-c2cc(-c3ccc(C(=O)N[C@H]4C[C@@H](O)[C@@H](O)NC(=O)[C@@H]5[C@@H](O)[C@@H](C)CN5C(=O)[C@H]([C@H](O)CC(N)=O)NC(=O)[C@H]([C@H](O)[C@@H](O)c5ccc(O)c(OS(=O)(=O)O)c5)NC(=O)[C@@H]5C[C@@H](O)CN5C(=O)[C@H]([C@@H](C)O)NC4=O)cc3)no2)cc1 [micafungin] | -6.42% | -5.65% | -5.9% | -3.13% | 4.81%
35 | CC[C@H]1OC(=O)[C@H](C)[C@@H](O[C@H]2C[C@@](C)(OC)[C@@H](O)[C@H](C)O2)[C@H](C)[C@@H](O[C@@H]2O[C@H](C)C[C@H](N(C)C)[C@H]2O)[C@](C)(O)C[C@@H](C)C(=O)[C@H](C)[C@@H](O)[C@]1(C)O [erythromycin] | -0.74% | -0.54% | -1.16% | 2.65% | 1.91%
36 | CC1Oc2cc(cnc2N)-c2c(nn(C)c2C#N)CN(C)C(=O)c2ccc(F)cc21 (stereo not given) | -0.41% | 1.22% | 0.495% | -2.23% | 0.255%
37 | Cc1c(Cl)cccc1S(=O)(=O)Nc1nc(NCCc2ccccc2)nc2c1CN(Cc1ccccc1)CC2 | 5.62% | 1.85% | 0.14% | 0.89% | -1.37%
38 | CCn1cc(C(=O)O)c(=O)c2cc(F)c(N3CCN(C)CC3)cc21 [pefloxacin] | 2.27% | -0.13% | 2.84% | -0.06% | 1.98%
